Data as given in the supplement of paper PMC10849652.
Of roughly 7,900 targets only a part is listed; those with a hit were picked by preference. About 0.6% of all pairs of compound and target were hits.

compound: c1cn2cc(-c3ccc4cn[nH]c4c3)nc(Nc3ccc(N4CCOCC4)cc3)c2n1 [entospletinib]; test: log2 fold change, soluble protein after heating vs DMSO (PISA); higher = thermal stabilisation; K562 cells, 10 uM, 30 min; active = over 0.2 and 3.5 SD of the protein, either way, in both replicates (recomputed)
How it was run: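 K562 cells (2×10^6 cells/mL) were treated with 10 μM compound for 30 min, and aliquots were heated for 3 min over 48°C-58°C. Pooled aliquots were extracted in PBS with 0.5% NP-40 at 4°C, and the supernatant after 21,000xg for 90 min was measured by TMTpro 16plex LC-MS/MS with channel sums equalised. Reported thermal stability, relative to control samples and from duplicates, is a log2 fold change.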

Sequence of UniProt Q13907 (Q13907 whole entry, looked up): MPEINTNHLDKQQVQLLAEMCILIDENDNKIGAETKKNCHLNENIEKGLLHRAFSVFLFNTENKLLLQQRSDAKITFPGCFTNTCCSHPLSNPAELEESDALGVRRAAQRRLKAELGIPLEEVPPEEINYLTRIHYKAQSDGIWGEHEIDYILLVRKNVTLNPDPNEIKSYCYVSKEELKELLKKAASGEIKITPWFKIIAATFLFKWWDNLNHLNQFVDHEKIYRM
Sequence of UniProt Q9BUP3 (Q9BUP3 whole entry, looked up): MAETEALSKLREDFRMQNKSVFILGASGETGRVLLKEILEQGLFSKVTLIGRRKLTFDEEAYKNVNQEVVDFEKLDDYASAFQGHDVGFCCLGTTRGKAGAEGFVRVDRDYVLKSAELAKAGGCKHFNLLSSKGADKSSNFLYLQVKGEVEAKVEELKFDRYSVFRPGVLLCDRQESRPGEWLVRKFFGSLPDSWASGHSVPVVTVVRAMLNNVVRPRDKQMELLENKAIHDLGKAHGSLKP
Sequence of UniProt O14976 (O14976 whole entry, looked up): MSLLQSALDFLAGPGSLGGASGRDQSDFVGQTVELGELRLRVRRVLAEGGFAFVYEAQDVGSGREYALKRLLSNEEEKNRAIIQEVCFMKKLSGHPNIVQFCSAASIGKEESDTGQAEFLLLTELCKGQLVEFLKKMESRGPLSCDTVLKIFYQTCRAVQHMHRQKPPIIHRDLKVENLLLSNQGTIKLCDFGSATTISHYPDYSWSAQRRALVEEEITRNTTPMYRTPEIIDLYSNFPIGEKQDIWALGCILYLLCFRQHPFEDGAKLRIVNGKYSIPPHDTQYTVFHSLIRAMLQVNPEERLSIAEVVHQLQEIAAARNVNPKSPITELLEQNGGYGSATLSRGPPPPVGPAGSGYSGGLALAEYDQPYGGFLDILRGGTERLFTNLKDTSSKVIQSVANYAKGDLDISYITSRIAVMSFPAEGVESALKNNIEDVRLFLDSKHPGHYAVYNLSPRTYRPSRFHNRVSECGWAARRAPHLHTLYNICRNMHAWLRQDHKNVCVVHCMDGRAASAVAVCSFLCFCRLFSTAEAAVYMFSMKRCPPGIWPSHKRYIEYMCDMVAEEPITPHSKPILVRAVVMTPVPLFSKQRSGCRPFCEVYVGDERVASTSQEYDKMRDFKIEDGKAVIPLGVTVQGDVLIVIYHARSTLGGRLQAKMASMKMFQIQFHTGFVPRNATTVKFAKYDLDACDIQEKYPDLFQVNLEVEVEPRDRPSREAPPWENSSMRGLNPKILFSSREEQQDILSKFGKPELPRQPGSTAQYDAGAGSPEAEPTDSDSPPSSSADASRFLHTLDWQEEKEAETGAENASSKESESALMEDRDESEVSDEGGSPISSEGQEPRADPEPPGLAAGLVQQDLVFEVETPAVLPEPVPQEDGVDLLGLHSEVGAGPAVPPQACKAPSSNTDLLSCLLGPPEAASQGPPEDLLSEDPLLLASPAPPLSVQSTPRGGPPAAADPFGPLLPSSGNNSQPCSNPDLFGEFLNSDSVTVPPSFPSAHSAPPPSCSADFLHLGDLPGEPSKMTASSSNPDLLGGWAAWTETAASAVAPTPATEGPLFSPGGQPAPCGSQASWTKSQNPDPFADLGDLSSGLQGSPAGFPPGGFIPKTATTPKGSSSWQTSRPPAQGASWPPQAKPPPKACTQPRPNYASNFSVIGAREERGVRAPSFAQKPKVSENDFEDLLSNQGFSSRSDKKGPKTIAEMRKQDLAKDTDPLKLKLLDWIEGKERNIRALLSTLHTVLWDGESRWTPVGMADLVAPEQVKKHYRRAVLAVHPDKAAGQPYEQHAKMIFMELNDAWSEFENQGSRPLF
Sequence of UniProt O43427 (O43427 whole entry, looked up): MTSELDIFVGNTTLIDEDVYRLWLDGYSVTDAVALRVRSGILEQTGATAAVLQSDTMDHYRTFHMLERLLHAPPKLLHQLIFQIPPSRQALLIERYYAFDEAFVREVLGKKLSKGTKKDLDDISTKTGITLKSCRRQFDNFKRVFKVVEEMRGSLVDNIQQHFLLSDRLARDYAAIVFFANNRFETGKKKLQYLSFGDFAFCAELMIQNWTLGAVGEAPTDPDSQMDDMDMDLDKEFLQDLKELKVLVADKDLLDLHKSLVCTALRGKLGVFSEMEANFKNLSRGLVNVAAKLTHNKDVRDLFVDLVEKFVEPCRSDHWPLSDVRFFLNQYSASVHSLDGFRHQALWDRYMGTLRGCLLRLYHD
Sequence of UniProt P22087 (P22087 whole entry, looked up): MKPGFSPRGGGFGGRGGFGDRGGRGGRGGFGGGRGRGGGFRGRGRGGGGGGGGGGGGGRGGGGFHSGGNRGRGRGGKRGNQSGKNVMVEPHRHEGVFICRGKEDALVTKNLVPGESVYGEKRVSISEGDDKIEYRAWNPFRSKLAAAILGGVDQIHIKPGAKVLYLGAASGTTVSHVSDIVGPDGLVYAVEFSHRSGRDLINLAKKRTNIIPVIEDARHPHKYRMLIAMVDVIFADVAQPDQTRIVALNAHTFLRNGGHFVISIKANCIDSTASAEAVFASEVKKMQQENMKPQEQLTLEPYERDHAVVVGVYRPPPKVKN
Sequence of UniProt Q96HJ9 (Q96HJ9 whole entry, looked up): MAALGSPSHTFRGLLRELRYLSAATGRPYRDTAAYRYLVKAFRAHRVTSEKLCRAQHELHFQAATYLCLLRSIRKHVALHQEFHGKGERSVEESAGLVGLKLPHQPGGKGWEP
Sequence of UniProt P22830 (P22830 whole entry, looked up): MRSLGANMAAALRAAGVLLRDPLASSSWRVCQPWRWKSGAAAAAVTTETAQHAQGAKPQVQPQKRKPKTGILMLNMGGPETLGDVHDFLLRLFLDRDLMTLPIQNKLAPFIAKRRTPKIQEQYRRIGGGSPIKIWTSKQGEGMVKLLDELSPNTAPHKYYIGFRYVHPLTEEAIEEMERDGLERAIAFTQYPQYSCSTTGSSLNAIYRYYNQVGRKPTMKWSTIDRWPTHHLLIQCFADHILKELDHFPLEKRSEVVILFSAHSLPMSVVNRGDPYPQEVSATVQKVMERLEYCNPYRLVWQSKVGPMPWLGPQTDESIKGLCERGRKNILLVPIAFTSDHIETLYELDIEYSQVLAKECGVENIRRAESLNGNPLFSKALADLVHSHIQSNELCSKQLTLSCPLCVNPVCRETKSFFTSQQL
Sequence of UniProt P01112 (P01112 whole entry, looked up): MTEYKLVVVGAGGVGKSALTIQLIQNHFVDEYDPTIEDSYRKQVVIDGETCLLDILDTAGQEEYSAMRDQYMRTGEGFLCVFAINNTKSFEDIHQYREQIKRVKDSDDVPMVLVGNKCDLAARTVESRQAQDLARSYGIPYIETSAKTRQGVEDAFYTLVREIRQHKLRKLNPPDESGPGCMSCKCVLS
Sequence of UniProt O76003 (O76003 whole entry, looked up): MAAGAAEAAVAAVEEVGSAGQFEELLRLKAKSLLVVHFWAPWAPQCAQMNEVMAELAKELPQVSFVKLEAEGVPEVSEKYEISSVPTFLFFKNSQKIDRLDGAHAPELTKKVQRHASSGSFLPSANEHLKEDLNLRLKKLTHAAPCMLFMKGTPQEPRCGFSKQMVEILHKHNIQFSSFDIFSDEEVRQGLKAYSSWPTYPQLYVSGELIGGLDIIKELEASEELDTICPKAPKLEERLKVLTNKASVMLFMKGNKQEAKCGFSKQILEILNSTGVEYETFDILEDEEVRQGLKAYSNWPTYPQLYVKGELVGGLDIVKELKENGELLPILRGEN
Sequence of UniProt P52597 (P52597 whole entry, looked up): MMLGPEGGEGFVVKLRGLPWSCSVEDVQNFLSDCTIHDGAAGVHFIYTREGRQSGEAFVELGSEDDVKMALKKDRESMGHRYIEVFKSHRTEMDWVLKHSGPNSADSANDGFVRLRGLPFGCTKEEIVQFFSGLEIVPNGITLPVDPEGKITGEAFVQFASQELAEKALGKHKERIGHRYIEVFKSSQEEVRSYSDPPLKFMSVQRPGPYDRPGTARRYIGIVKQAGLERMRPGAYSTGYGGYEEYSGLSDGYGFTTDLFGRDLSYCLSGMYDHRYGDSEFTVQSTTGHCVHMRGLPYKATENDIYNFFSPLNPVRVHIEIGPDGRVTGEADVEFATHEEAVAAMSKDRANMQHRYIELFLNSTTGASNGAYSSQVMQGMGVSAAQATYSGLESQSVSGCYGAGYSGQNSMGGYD
Sequence of UniProt Q7Z4Q2 (Q7Z4Q2 whole entry, looked up): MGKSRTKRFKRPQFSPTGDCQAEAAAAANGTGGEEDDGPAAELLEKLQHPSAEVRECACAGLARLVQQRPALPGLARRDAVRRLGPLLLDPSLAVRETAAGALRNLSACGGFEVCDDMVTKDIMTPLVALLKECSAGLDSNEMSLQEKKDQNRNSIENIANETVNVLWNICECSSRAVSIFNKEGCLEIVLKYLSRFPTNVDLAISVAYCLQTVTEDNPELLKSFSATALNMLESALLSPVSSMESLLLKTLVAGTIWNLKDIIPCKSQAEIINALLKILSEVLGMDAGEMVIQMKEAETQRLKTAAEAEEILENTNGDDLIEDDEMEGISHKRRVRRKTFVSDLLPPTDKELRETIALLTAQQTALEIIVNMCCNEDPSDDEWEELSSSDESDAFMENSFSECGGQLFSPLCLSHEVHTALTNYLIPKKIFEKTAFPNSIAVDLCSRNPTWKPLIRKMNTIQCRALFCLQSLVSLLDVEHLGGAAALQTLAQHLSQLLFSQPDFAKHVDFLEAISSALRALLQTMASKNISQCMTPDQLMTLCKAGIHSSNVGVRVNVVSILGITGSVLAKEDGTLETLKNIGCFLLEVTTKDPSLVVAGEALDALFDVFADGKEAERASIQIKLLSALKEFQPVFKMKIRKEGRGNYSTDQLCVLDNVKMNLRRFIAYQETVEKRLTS
Sequence of UniProt Q9H4A6 (Q9H4A6 whole entry, looked up): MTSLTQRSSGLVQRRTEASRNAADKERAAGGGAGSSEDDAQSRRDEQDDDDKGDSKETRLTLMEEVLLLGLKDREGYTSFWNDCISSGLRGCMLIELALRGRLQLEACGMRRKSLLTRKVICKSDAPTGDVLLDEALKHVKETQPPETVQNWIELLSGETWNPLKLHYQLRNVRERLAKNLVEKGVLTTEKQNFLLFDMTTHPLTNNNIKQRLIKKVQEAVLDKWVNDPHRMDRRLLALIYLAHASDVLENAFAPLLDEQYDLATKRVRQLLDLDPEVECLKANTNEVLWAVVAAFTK

log2 fold change, inactive:
FBL (UniProt P22087) 0.119
FIBP (UniProt O43427) 0.455
H2AFX (UniProt P16104) -0.005
IDI1 isoform 2 (UniProt Q13907) 0.066
GLRX3 (UniProt O76003) 0.001
FECH isoform 2 (UniProt P22830) 0.471
HSPA8 (UniProt E9PN89) 0.099
HRAS (UniProt P01112) 0.027
FNTA (UniProt P49354) 0.111
GHDC (UniProt Q8N2G8) 0.038
HDAC6 (UniProt Q9UBN7) 0.034
FOXO3 (UniProt O43524) -0.107
GLCCI1 (UniProt Q86VQ1) 0.007
IFT74 (UniProt Q96LB3) 0.021
HDDC2 (UniProt Q7Z4H3) -0.001
HAUS4 (UniProt Q9H6D7) 0.147
GAPVD1 isoform 6 (UniProt Q14C86) 0.045
HIP1R (UniProt O75146) -0.029
HTATIP2 isoform 3 (UniProt Q9BUP3) 0.003
HBZ, A0A494C057 -0.048
GALK1 isoform 2 (UniProt P51570) -0.103
FYB1 isoform 3 (UniProt O15117) 0.036
FLNA (UniProt P21333) 0.062
GAK (UniProt O14976) 0.371
HNRNPUL2 (UniProt Q1KMD3) 0.007
HPCAL1 (UniProt P37235) 0.023
FMC1 (UniProt Q96HJ9) 0
FIZ1 (UniProt Q96SL8) 0.042
HMGN2 (UniProt P05204) 0.111
FCHO1 (UniProt O14526) -0.059
HNRNPC isoform 2 (UniProt P07910) 0.274
FKBP7 (UniProt Q9Y680) -0.012
GUK1 isoform 2 (UniProt Q16774) 0.093
GOLPH3 (UniProt Q9H4A6) -0.016
GTF2H3 (UniProt Q13889) 0.087
HEATR3 (UniProt Q7Z4Q2) 0
GPAT4 (UniProt Q86UL3) 0.055
HNRNPF (UniProt P52597) 0.046
IFNGR1 (UniProt P15260) -0.019
GAB2 (UniProt Q9UQC2) 0.046
